Reference: PubChem BioAssay (NCATS)
Records with an inconclusive call do not appear. Active and inactive are the calls of the source. Calls follow the shape of the dose curve; as a rule, active = well fitted curve in the direction sought with a large enough effect; inconclusive = small, poorly fitted or top-dose-only effect, or another doubt; inactive = no such curve, though single readings can be large; an effect the other way counts as inactive or inconclusive.

Tests used:
[1] = target: Rap guanine nucleotide exchange factor 3 (Homo sapiens) (UniProt O95398); test: Confirmatory qHTS for antagonist of cAMP-regulated guanine nucleotide exchange factor 3 (EPAC1) (AID 1645880); also: nearly all actives have a fitted effect of over 55% in size; also: potency is read from the fitted curve at half-maximal effect
Sequence of Rap guanine nucleotide exchange factor 3 (Homo sapiens) (O95398 whole entry, looked up): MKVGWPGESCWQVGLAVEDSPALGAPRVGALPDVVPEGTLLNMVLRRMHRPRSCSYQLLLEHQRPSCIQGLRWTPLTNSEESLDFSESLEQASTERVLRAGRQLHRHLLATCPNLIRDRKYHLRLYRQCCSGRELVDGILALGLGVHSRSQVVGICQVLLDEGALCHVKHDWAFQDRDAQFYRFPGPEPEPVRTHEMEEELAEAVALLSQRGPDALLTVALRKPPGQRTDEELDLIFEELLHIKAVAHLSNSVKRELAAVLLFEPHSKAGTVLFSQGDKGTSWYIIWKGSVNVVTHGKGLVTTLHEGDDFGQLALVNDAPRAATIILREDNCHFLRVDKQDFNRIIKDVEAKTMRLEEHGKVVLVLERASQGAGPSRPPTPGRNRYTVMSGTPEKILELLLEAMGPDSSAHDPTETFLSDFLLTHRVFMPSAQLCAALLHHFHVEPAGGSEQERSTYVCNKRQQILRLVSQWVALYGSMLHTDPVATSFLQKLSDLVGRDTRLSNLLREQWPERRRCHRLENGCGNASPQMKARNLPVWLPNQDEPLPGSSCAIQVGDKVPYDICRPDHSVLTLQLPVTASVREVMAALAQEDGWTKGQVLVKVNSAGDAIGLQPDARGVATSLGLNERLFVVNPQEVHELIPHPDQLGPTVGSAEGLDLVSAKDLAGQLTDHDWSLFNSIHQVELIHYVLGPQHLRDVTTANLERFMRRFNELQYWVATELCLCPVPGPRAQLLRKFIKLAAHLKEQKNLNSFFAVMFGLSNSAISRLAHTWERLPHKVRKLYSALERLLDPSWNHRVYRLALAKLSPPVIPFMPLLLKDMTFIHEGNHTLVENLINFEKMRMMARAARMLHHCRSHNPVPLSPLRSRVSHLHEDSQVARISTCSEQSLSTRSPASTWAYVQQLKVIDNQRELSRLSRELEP
In short: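 Nucleotide exchange uses 100 nM EPAC1, 250 nM RAP1B-BODIPY-GDP and 50 uM GDP, with compounds in a concentration-titration series. After 5 min at room temperature, fluorescence (480 nm ex/540 nm em) is read every 5 min for 30 min. Data are normalized to control ATA and DMSO.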

[2] = target: Rap guanine nucleotide exchange factor 3 (Homo sapiens) (UniProt O95398); test: Confirmatory qHTS for agonist of cAMP-regulated guanine nucleotide exchange factor 3 (EPAC1) (AID 1645881);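 also: EPAC1 catalysed release of BODIPY-GDP from Rap1B seen as fluorescence loss; 100% = effect of cAMP agonist control; nearly all actives have a fitted effect of over 75% in size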
[3] = target: Rap guanine nucleotide exchange factor 4 (Homo sapiens) (UniProt Q8WZA2); test: Confirmatory qHTS for agonist of cAMP-regulated guanine nucleotide exchange factor 4 (EPAC2) (AID 1645884);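 also: nucleotide exchange releases bodipy-GDP from Rap1 and this lowers its fluorescence; % is scaled to controls: 0 for no effect and ±100 for the full control effect; nearly all actives have a fitted effect of over 65% in size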
Sequence of Rap guanine nucleotide exchange factor 4 (Homo sapiens) (Q8WZA2 whole entry, looked up): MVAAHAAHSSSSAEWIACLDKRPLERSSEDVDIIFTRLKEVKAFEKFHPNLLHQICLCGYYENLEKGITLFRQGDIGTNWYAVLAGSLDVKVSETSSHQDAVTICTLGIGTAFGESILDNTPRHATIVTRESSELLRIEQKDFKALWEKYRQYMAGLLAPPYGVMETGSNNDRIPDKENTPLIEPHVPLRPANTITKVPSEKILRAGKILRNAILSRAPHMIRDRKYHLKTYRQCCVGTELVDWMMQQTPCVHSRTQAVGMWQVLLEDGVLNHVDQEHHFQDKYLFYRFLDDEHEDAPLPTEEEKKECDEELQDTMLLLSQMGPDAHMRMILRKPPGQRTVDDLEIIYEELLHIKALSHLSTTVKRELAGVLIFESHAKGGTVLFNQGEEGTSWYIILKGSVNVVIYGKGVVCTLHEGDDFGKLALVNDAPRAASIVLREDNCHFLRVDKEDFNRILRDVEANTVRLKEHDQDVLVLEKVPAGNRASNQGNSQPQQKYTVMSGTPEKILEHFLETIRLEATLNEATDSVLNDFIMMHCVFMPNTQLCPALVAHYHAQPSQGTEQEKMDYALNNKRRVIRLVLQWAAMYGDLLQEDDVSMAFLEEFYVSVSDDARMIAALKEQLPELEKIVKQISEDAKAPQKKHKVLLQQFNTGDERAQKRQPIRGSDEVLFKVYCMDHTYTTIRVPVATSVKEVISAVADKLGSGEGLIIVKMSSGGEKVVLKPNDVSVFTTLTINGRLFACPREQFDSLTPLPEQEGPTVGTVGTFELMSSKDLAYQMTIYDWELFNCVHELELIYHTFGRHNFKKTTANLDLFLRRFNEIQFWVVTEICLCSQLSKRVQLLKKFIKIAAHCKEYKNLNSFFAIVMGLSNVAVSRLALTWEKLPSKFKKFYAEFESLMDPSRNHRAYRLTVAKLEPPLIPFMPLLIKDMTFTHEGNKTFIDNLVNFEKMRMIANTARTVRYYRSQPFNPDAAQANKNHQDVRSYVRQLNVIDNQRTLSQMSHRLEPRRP

[4] = target: Rap guanine nucleotide exchange factor 4 (Homo sapiens) (UniProt Q8WZA2); test: Confirmatory qHTS for antagonist of cAMP-regulated guanine nucleotide exchange factor 4 (EPAC2) (AID 1645885); also: nearly all actives have a fitted effect of over 25% in size
[5] = target: Rap guanine nucleotide exchange factor 3 (Homo sapiens) (UniProt O95398); test: Counterscreen qHTS for agonist of cAMP-regulated guanine nucleotide exchange factor 3 (EPAC1) (AID 1645889); also: % of control where 0% means no effect; nearly all actives have a fitted effect of over 40% in size
In short: (§1)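 Measured: fluorescence of BODIPY-GDP bound to Rap1B, which falls as exchange proceeds. Conditions include 50 uM competing GDP, 5 and 30 min reads, and a later cAMP challenge for antagonist detection.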

[6] = target: Cytochrome P450 3A4 (Homo sapiens) (UniProt P08684); test: qHTS Assay for Inhibitors and Substrates of Cytochrome P450 3A4 (AID 884); also: series mostly up to about 57 µM; % is scaled to controls: 0 for no effect and ±100 for the full control effect; nearly all actives have a fitted effect of over 50% in size
Sequence of Cytochrome P450 3A4 (Homo sapiens) (P08684 whole entry, looked up): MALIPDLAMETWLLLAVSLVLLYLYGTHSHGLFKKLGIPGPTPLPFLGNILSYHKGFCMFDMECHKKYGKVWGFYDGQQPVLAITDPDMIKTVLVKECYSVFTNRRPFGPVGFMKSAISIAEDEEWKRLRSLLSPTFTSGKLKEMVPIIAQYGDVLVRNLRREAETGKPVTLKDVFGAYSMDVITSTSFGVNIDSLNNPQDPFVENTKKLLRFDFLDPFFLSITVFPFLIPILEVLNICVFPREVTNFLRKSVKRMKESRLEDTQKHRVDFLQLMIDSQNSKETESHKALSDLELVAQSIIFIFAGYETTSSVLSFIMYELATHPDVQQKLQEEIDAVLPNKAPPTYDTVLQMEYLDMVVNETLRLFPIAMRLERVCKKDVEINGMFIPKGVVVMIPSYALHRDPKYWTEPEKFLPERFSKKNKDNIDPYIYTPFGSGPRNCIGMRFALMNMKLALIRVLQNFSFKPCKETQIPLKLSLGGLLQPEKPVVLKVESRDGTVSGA
In short: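 20 nM human CYP3A4 with 25 uM Luciferin-PPXE (at KM) in 200 mM KPO4, preincubated 10 min with compound; NADPH regeneration started a 60 min RT reaction. Luciferin detected by luminescence, normalized to 57 uM ketoconazole as full inhibition.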

[7] = Confirmation and Secondary Assay for Modulators of Hemoglobin Beta Chain Splicing at IVS2 654 locus (AID 910);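 also: per-well total GFP intensity by laser scanning cytometry after 2-day treatment; % of control where 0% means no effect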
In short: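 HeLa cells stably carrying EGFP interrupted by mutant beta-globin IVS2-654 intron (CMV-driven) were treated with compound for 2 days at 37C; corrected splicing was scored as total peak GFP intensity per well (488 nm excitation, 500-520 nm emission).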

[8] = Confirmation and Secondary Assay for Modulators of Hemoglobin Beta Chain Splicing at IVS2 705 locus (AID 930);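 also: HeLa cells stably expressing the EGFP-705 splicing reporter; GFP fluorescence per well restored by corrected splicing of the IVS2-705 intron in EGFP; series mostly up to about 46 µM; % of control where 0% means no effect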
In short: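 Stable HeLa line with EGFP disrupted by mutant beta-globin intron 2 (705). Overnight attachment, then 2 days of compound at 37C, 5% CO2. Signal: peak GFP intensity summed over objects 5-250 µm.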

[9] = target: Ubiquitin carboxyl-terminal hydrolase 1 (Homo sapiens) (UniProt O94782); test: Inhibitors of USP1/UAF1: Pilot qHTS (AID 504865);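 also: rhodamine fluorescence freed from ubiquitin-rhodamine substrate followed over time; top concentration of the series differs between compounds; % is scaled to controls: 0 for no effect and ±100 for the full control effect; nearly all actives have a fitted effect of over 35% in size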
Sequence of Ubiquitin carboxyl-terminal hydrolase 1 (Homo sapiens) (O94782 whole entry, looked up): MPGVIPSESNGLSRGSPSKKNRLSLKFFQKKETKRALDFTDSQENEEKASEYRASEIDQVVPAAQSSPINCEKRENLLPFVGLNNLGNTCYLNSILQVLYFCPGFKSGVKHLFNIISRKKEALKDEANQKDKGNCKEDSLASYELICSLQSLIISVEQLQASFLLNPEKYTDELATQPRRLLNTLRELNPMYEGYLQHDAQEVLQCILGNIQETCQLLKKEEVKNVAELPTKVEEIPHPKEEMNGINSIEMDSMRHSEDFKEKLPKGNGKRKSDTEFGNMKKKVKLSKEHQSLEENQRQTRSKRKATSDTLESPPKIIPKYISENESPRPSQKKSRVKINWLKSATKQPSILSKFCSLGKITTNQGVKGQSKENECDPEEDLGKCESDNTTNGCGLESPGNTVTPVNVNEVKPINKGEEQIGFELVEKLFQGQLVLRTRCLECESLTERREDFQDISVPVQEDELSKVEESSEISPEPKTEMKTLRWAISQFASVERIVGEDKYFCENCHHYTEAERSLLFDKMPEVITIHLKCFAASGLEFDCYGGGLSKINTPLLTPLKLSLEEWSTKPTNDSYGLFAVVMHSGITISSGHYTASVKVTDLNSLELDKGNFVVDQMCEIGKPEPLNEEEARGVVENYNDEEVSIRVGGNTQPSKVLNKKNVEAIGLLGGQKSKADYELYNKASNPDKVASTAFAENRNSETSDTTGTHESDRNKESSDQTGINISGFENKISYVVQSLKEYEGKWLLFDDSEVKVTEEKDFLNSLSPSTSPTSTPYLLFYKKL
In short: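 Deubiquitinase activity followed as kinetic rhodamine fluorescence release from 150 nM Ub-Rho. 1 nM USP1/UAF1 with compound, after 15 min room-temperature preincubation, in HEPES pH 7.8 buffer containing TCEP, EDTA, BSA and Tween-20.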

[10] = target: Rap guanine nucleotide exchange factor 3 (Homo sapiens) (UniProt O95398); test: Counterscreen qHTS for antagonist of cAMP-regulated guanine nucleotide exchange factor 3 (EPAC1) (AID 1645888);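 also: fluorescence loss as bound BODIPY-GDP is released from Rap1B; % of control where 0% means no effect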
In short: as §1

CCN(CC)CCn1c2c(c(SCC(=O)NCc3ccccc3)nc1=O)CCCC2
inactive: Potency [1] | Potency [2] | Potency [3] | Potency [4] | Potency [5]

CN(C)CC/C=C1/c2ccccc2COc2ccccc21
inactive: Potency [6] | Potency [7] | Potency [8] | Potency [9]

O=C(CNC(=O)c1sc2ccccc2c1Cl)Nc1ccccc1F
inactive: Potency [1] | Potency [2] | activation [3] 11.8% [at 17.1 µM, percent relative to cAMP agonist control] | Potency [4] | activation [5] 2.6% [at 30.8 µM]

Cc1ccc(CNC(=O)C(=O)NCCC2CCCCN2S(=O)(=O)c2cccs2)cc1 (stereo not given)
inactive: Potency [1] | Potency [2] | activation [3] -1.43% [at 17.1 µM, percent relative to cAMP agonist control] | Potency [4] | activation [5] 20.6% [at 30.8 µM]

O=c1c2ccccc2nc(/C=C/c2cccnc2)n1CCc1ccccc1
inactive: Potency [2] | Potency [3] | Potency [4] | Potency [5]
active: Potency [1] 23.9 µM

COc1cc2cncc(Cc3ccc(Cl)cc3)c2cc1OC
inactive: Potency [1] | Potency [2] | Potency [3] | Potency [4] | Potency [5]

CCCc1nn2c(=O)cc(COC(=O)c3cccc(NC(=O)CCc4ccccc4)c3)nc2s1
inactive: Potency [1] | Potency [2] | Potency [3] | Potency [4] | Potency [10] | Potency [5]

CCOCCCn1c(SCC(=O)Nc2ccc(OC)cc2OC)nc2ccccc2c1=O
inactive: Potency [1] | Potency [2] | Potency [3] | outcome [4] inactive [at 12.7 µM] | Potency [5]
